High-throughput results deposited in PubChem BioAssay by National Center for Advancing Translational Sciences (NCATS).
TGFb inhibitor: TGF-b pathway inhibition; HepG2 CAGA-GFP TGF-b/SMAD3 reporter, GFP fluorescence, 18 h; TGF-beta stimulated, 500 pg/mL final; Potency, µM (top dose mostly 46.1 µM), without a hit: top-dose activity, negative = inhibition, actives largely listed as inhibitors; 410,000 compounds, 1.2% hits; AID 588855; further: potency means the concentration at half of the fitted maximal effect; on the % scale 0 is the no-effect control and ±100 the full control effect; nearly all actives have a fitted effect of over 65% in size
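Read-out: total well GFP (ex488/em500-530) summed from mean per-cell fluorescence. Cells: HEPG2 CAGA-GFP, 1% FBS DMEM, 18 h at 37 degrees C with 500 pg/mL final TGF-beta. Unstimulated wells served as the full-inhibition control; stimulated DMSO wells = 0%.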
D3 ag: agonists of human D3 dopamine receptor; P35462; D3R DiscoveRx beta-arrestin cells, luminescence, 90 min; max activation, %; 410,000 compounds, 0.58% hits; in the data active means max activation above about 30%; further: 0% is about no effect
Target sequence (P35462 whole entry, looked up): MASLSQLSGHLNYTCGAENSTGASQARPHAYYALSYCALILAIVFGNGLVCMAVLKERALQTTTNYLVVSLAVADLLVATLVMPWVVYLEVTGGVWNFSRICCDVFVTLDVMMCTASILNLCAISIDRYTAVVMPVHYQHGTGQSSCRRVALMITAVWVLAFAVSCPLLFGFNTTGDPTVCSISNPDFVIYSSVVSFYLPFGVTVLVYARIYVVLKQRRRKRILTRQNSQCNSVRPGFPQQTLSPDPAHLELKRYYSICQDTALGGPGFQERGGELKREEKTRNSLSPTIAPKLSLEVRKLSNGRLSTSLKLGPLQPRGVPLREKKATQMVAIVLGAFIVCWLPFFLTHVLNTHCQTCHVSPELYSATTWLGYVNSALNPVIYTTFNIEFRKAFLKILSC
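Agonist mode: compounds and dopamine controls were applied to plated cells for 90 min at 37 degrees C after an overnight attachment at 1500 cells/well. Luminescent read-out followed 30 - 60 minutes at room temperature with DiscoveRx detection reagent.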
HepG2 tox-1: counter-screen for TGF-b inhibitors: cytotoxicity in HepG2 cells. HepG2 CAGA-GFP viability, ATP luminescence, 18 h. Potency, µM (highest dose often 46.1 µM), for the others: top-dose activity change, negative = cytotoxicity, actives largely listed as cytotoxic. 410,000 compounds, 0.76% hits; further: potency means the concentration at half of the fitted maximal effect
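CellTiter-Glo luminescence gave cytotoxicity after 18 hours at 37 degrees C. The cells were HepG2 CAGA-GFP in 1% FBS DMEM, stimulated with 500 pg/mL TGF-beta after compound addition. %Activity was normalised to no-cell wells (complete cell-killing) and DMSO (no toxicity), and curves were fitted and classified.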
D3 antag: antagonists of human D3 dopamine receptor | D3R cells, DiscoveRx beta-arrestin luminescence, antagonist mode; hits give low values | max response, negative = inhibition, % | 360,000 compounds, 2.5% hits | AID 652054 | P35462; in the data active means max response below about -50%; inconclusive means no clear call, values can overlap the other calls; further: on the % scale 0 is the no-effect control and ±100 the full control effect
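Cells expressing the human receptor were seeded at 1500 cells/well, incubated overnight at 37 degrees C in 5% CO2, then exposed to library compounds with dopamine controls for 90 minutes at 37 degrees C before luminescent detection.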
ATXN viability: reduces viability in counter-screen for ATXN expression inhibitors | S2 cells (HEK-293 line with an ATXN2-luciferase reporter) viability, CellTiter-Fluor protease fluorescence, 24 h | Potency, µM (highest dose often 56.7 µM), usual class: cytotoxic | 400,000 compounds, 0.49% hits | AID 651635; further: potency means the concentration at half of the fitted maximal effect; nearly all actives have a fitted effect of over 40% in size
ATXN2 expr inh: ATXN2 expression inhibition | HEK-293 ATXN2-luciferase reporter, luminescence, 24 h | Potency, µM (doses to about 57 µM), inactives show at the highest dose activity change, negative = inhibition, usual class: inhibitors | 360,000 compounds, 0.72% hits | AID 1745845; further: potency means the concentration at half of the fitted maximal effect; on the % scale 0 is the no-effect control and ±100 the full control effect; nearly all actives have a fitted effect of over 55% in size
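ATXN2-luciferase reporter cells (luciferase flanked by upstream and downstream ATXN2 gene portions) were treated 24 h at 37 °C with compounds at up to 57 uM. SteadyGlo luminescence gave expression; GF-AFC fluorescence gave viability.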
TGFb CAGA inh: confirmation of TGF-b signaling inhibitors in HepG2 reporter cells; shares compounds with TGFb inhibitor; HepG2 CAGA-GFP TGF-b reporter, GFP fluorescence, 18 h; cells stimulated with TGF-beta, 500 pg/mL; Potency, µM (highest dose often 46.1 µM), without a hit: at the highest dose activity, negative = inhibition, hits mostly inhibitors; 1,600 compounds, 63% hits; further: potency means the concentration at half of the fitted maximal effect; on the % scale 0 is the no-effect control and ±100 the full control effect; nearly all actives have a fitted effect of over 65% in size
HepG2 tox-2: HepG2 cytotoxicity, TGF-b inhibitor counterscreen; shares compounds with TGFb inhibitor; HepG2 CAGA-GFP viability, ATP luminescence, 18 h; cells stimulated with TGF-beta, 500 pg/mL; Potency, µM (series often up to 46.1 µM), for inactives: at the top dose activity, negative = cytotoxicity, usual class: inhibitors; 1,600 compounds, 27% hits; AID 720535; further: potency means the concentration at half of the fitted maximal effect; on the % scale 0 is the no-effect control and ±100 the full control effect; nearly all actives have a fitted effect of over 70% in size
TGFb CCL64 inh: blocks TGF-b signaling in CCL64 reporter cells; shares compounds with TGFb inhibitor; CCL64 CAGA-GFP reporter, TGF-b stimulated, GFP fluorescence, 18 h; Potency, µM (highest dose often 46.1 µM), without a hit: at the top dose activity, negative = inhibition, usual class: inhibitors; 1,600 compounds, 41% hits; further: potency means the concentration at half of the fitted maximal effect; nearly all actives have a fitted effect of over 65% in size
COP TGFb inh: blocks TGF-b signaling in HepG2 COP reporter; Potency, µM (top dose mostly 46.1 µM), inactives show at the top dose activity, negative = inhibition, usual class: inhibitors; HepG2 COP-GFP TGF-b reporter, GFP fluorescence, 18 h; cells stimulated by added recombinant TGF-beta; shares compounds with TGFb inhibitor; AID 720537; 1,600 compounds, 3% hits; further: potency means the concentration at half of the fitted maximal effect; nearly all actives have a fitted effect of over 70% in size
The depositor's hits bear a star; i = inactive; ? = inconclusive; . = not tested or not shown. The list is not random: actives were taken first. Their share in the collection is about 4.8%. Unless noted, the call rests on the fitted dose curve; in most records, active means well fitted curve in the direction sought with a large enough effect; inconclusive means small, poorly fitted or top-dose-only effect, or another doubt; inactive means no such curve, though single readings can be large; an effect the other way counts as inactive or inconclusive.

SMILES	TGFb inhibitor	D3 ag	HepG2 tox-1	D3 antag	ATXN viability	ATXN2 expr inh	TGFb CAGA inh	HepG2 tox-2	TGFb CCL64 inh	COP TGFb inh
O=C(COc1ccc(C(=O)c2ccccc2)cc1)NCc1ccc(F)cc1	?	-3	5%	-14	?	-22%	9.2µM*	-14%	?	-4%
O=C(O)c1ccc(/C=C2\COc3ccccc3C2=O)cc1	14µM*	-5	-20%	-7	i	-34%	16µM*	16µM*	-89%	26%
CCn1nc([N+](=O)[O-])c(C(C#N)c2nc3cc(C(F)(F)F)ccc3s2)c(Cl)c1=O (configuration not stated)	0.35µM*	-19	-100%	-21	.	?	3.3µM*	8.2µM*	5.2µM*	-29%
COC(=O)c1c(-c2ccccc2)csc1N	6%	1	-21%	0	i	-6%	.	.	.	.
Fc1ccc(Nc2nc(NCc3ccco3)nc3nccnc23)cc1	2%	.	-1%	.	.	.	.	.	.	.
COC(=O)[C@]1(Cc2ccccc2)N[C@H](CN(C)C(=O)Nc2ccc(C(F)(F)F)cc2)[C@@H]2C(=O)N(Cc3ccccc3)C(=O)[C@@H]21	10µM*	8	-29%	1	i	-25%	21µM*	-27%	8.2µM*	-4%
Cc1nc2ccccc2c(=O)n1/N=C/c1ccccc1	-1%	1	1%	7	i	25%	.	.	.	.
O=S(=O)(c1ccccc1)N1CCN(Cc2c(O)ccc3ccccc23)CC1	-19%	6	-29%	4	i	3%	.	.	.	.
COc1ccc(NC(=O)c2nc(C)c(C3(C)CC(c4ccccc4)=NO3)s2)cc1 (configuration not stated)	-9%	-12	-19%	-12	i	7%	.	.	.	.
O=C1C=C(N2CCN(c3ccccn3)CC2)C(=O)c2c(O)ccc(O)c21	7.1µM*	-22	-92%	-28	?	?	4.6µM*	9.2µM*	?	-10%
NC(=O)c1cc(C(=O)c2cccc(Cl)c2Cl)c[nH]1	-2%	5	-19%	1	i	4%	.	.	.	.
COCCNC(=O)c1ccc(-n2c(-c3ccccc3)cc3c2CCCCC3)cc1	?	-18	0%	.	.	.	.	.	.	.
Cc1ccc(Nc2nc(-c3ccncc3)nc3ccccc23)cc1	8%	16	-12%	7	i	?	5%	?	-9%	22%
COc1cc(CN2CCC(C(=O)NC(c3ccc(F)cc3)c3ccc4ccccc4n3)CC2)cc(OC)c1 (configuration not stated)	3.5µM*	-24	5.6µM*	-68*	?	-6%	?	15µM*	8.2µM*	?
